# ± gives the standard deviation of the averaged measurements.
# Columns and labels:
# [1] = compound: CC(C)c1cccc(C(C)C)c1N1C(=O)c2ccc(O)cc2C1=O; assay: reporter fold induction vs vehicle; higher = higher reporter activity
# How it was run: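 Multiplexed cellular biosensor reporter system with cis response-element and trans nuclear-receptor transcription factor reporter constructs (48 cis, 25 trans) and homogeneous detection, tested in ToxCast Phase II at 8 concentrations (0.091–200 µM). Reporter activity is given as fold induction relative to vehicle control. Replicates were averaged where present.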
# [2] = compound: CC(C)c1cccc(C(C)C)c1N1C(=O)c2ccc(O)cc2C1=O; assay: BioMAP readout fold decrease vs vehicle (vehicle/treated); higher = stronger decrease of the readout vs vehicle (values <1 mean increase)
# Method: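 BioSeek BioMAP human primary cell (co-)culture systems (3C, 4H, LPS, SAg, BE3C, CASM3C, hDFCGF, KF3CT) treated with 5HPP-33 at 1.48, 4.44, 13.3 and 40 µM. Read-outs are protein levels by ELISA, proliferation and SRB total protein. Duplicate rows per assay are averaged as replicates. Tested in ToxCast Phase II for this study; exposure time not stated.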
# 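For BioMAP readout fold decrease vs vehicle (vehicle/treated) in this document: Co-cultures of keratinocytes, bronchial epithelial and smooth muscle cells, fibroblasts, HUVECs and PBMCs under stimuli like LPS, TNF-α, IFN-γ, IL-1β, TGF-β or EGF, SRB reflecting cytotoxicity.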
target,measurement,setting,value
HIF1a_CIS,reporter fold induction,[1]; 0.091 µM,1.04
same,reporter fold induction,[1]; 0.274 µM,1.07
same,reporter fold induction,[1]; 0.823 µM,1.03
same,reporter fold induction,[1]; 2.469 µM,1.03
same,reporter fold induction,[1]; 7.407 µM,1.07
same,reporter fold induction,[1]; 22.22 µM,1.22
same,reporter fold induction,[1]; 66.67 µM,0.927
same,reporter fold induction,[1]; 200 µM,1.08
CAR_TRANS,reporter fold induction,[1]; 0.091 µM,1.1
same,reporter fold induction,[1]; 0.274 µM,0.946
same,reporter fold induction,[1]; 0.823 µM,0.997
same,reporter fold induction,[1]; 2.469 µM,0.985
same,reporter fold induction,[1]; 7.407 µM,0.814
same,reporter fold induction,[1]; 22.22 µM,0.835
same,reporter fold induction,[1]; 66.67 µM,0.84
same,reporter fold induction,[1]; 200 µM,0.343
RARa_TRANS,reporter fold induction,[1]; 0.091 µM,1.04
same,reporter fold induction,[1]; 0.274 µM,0.782
same,reporter fold induction,[1]; 0.823 µM,1.21
same,reporter fold induction,[1]; 2.469 µM,1.2
same,reporter fold induction,[1]; 7.407 µM,1.48
same,reporter fold induction,[1]; 22.22 µM,2.4
same,reporter fold induction,[1]; 66.67 µM,2.07
same,reporter fold induction,[1]; 200 µM,0.506
p53_CIS,reporter fold induction,[1]; 0.091 µM,1.06
same,reporter fold induction,[1]; 0.274 µM,1.04
same,reporter fold induction,[1]; 0.823 µM,1.03
same,reporter fold induction,[1]; 2.469 µM,0.969
same,reporter fold induction,[1]; 7.407 µM,0.996
same,reporter fold induction,[1]; 22.22 µM,0.831
same,reporter fold induction,[1]; 66.67 µM,1.19
same,reporter fold induction,[1]; 200 µM,0.456
GR_TRANS,reporter fold induction,[1]; 0.091 µM,0.906
same,reporter fold induction,[1]; 0.274 µM,1.07
same,reporter fold induction,[1]; 0.823 µM,1.06
same,reporter fold induction,[1]; 2.469 µM,1.18
same,reporter fold induction,[1]; 7.407 µM,0.95
same,reporter fold induction,[1]; 22.22 µM,1.13
same,reporter fold induction,[1]; 66.67 µM,1.24
same,reporter fold induction,[1]; 200 µM,1.38
M_32_CIS,reporter fold induction,[1]; 0.091 µM,1.02
same,reporter fold induction,[1]; 0.274 µM,0.981
same,reporter fold induction,[1]; 0.823 µM,1
same,reporter fold induction,[1]; 2.469 µM,1.02
same,reporter fold induction,[1]; 7.407 µM,0.972
same,reporter fold induction,[1]; 22.22 µM,0.978
same,reporter fold induction,[1]; 66.67 µM,1.12
same,reporter fold induction,[1]; 200 µM,1.02
TCF_b_cat_CIS,reporter fold induction,[1]; 0.091 µM,1.06
same,reporter fold induction,[1]; 0.274 µM,0.944
same,reporter fold induction,[1]; 0.823 µM,1.13
same,reporter fold induction,[1]; 2.469 µM,1.06
same,reporter fold induction,[1]; 7.407 µM,0.839
same,reporter fold induction,[1]; 22.22 µM,0.671
same,reporter fold induction,[1]; 66.67 µM,0.77
same,reporter fold induction,[1]; 200 µM,0.204
RXRb_TRANS,reporter fold induction,[1]; 0.091 µM,1.04
same,reporter fold induction,[1]; 0.274 µM,1.11
same,reporter fold induction,[1]; 0.823 µM,1.24
same,reporter fold induction,[1]; 2.469 µM,1.01
same,reporter fold induction,[1]; 7.407 µM,1.17
same,reporter fold induction,[1]; 22.22 µM,1.19
same,reporter fold induction,[1]; 66.67 µM,1.07
same,reporter fold induction,[1]; 200 µM,0.915
GATA_CIS,reporter fold induction,[1]; 0.091 µM,1
same,reporter fold induction,[1]; 0.274 µM,0.993
same,reporter fold induction,[1]; 0.823 µM,0.983
same,reporter fold induction,[1]; 2.469 µM,1.05
same,reporter fold induction,[1]; 7.407 µM,0.98
same,reporter fold induction,[1]; 22.22 µM,0.902
same,reporter fold induction,[1]; 66.67 µM,1.07
same,reporter fold induction,[1]; 200 µM,0.842
RORE_CIS,reporter fold induction,[1]; 0.091 µM,1.04
same,reporter fold induction,[1]; 0.274 µM,1.06
same,reporter fold induction,[1]; 0.823 µM,1.06
same,reporter fold induction,[1]; 2.469 µM,0.974
same,reporter fold induction,[1]; 7.407 µM,1.08
same,reporter fold induction,[1]; 22.22 µM,1.15
same,reporter fold induction,[1]; 66.67 µM,1.84
same,reporter fold induction,[1]; 200 µM,1.72
Ets_CIS,reporter fold induction,[1]; 0.091 µM,1.02
same,reporter fold induction,[1]; 0.274 µM,0.953
same,reporter fold induction,[1]; 0.823 µM,1.01
same,reporter fold induction,[1]; 2.469 µM,1.02
same,reporter fold induction,[1]; 7.407 µM,1
same,reporter fold induction,[1]; 22.22 µM,0.917
same,reporter fold induction,[1]; 66.67 µM,1.01
same,reporter fold induction,[1]; 200 µM,0.897
NRF2_ARE_CIS,reporter fold induction,[1]; 0.091 µM,1.19
same,reporter fold induction,[1]; 0.274 µM,1.1
same,reporter fold induction,[1]; 0.823 µM,0.995
same,reporter fold induction,[1]; 2.469 µM,0.886
same,reporter fold induction,[1]; 7.407 µM,1.15
same,reporter fold induction,[1]; 22.22 µM,1.48
same,reporter fold induction,[1]; 66.67 µM,2.47
same,reporter fold induction,[1]; 200 µM,0.886
HSE_CIS,reporter fold induction,[1]; 0.091 µM,0.991
same,reporter fold induction,[1]; 0.274 µM,0.939
same,reporter fold induction,[1]; 0.823 µM,1.05
same,reporter fold induction,[1]; 2.469 µM,1.05
same,reporter fold induction,[1]; 7.407 µM,0.985
same,reporter fold induction,[1]; 22.22 µM,0.942
same,reporter fold induction,[1]; 66.67 µM,1.81
same,reporter fold induction,[1]; 200 µM,3.95
M_06_TRANS,reporter fold induction,[1]; 0.091 µM,0.964
same,reporter fold induction,[1]; 0.274 µM,1.01
same,reporter fold induction,[1]; 0.823 µM,0.995
same,reporter fold induction,[1]; 2.469 µM,1.01
same,reporter fold induction,[1]; 7.407 µM,1.01
same,reporter fold induction,[1]; 22.22 µM,1
same,reporter fold induction,[1]; 66.67 µM,0.996
same,reporter fold induction,[1]; 200 µM,0.992
AP_2_CIS,reporter fold induction,[1]; 0.091 µM,1.04
same,reporter fold induction,[1]; 0.274 µM,1
same,reporter fold induction,[1]; 0.823 µM,1
same,reporter fold induction,[1]; 2.469 µM,1.05
same,reporter fold induction,[1]; 7.407 µM,1.01
same,reporter fold induction,[1]; 22.22 µM,0.908
same,reporter fold induction,[1]; 66.67 µM,0.965
same,reporter fold induction,[1]; 200 µM,0.898
CASM3C_uPAR,BioMAP readout fold decrease,[2]; 1.48 µM,1.15 ± 0.1
same,BioMAP readout fold decrease,[2]; 4.44 µM,1.21 ± 0.037
same,BioMAP readout fold decrease,[2]; 13.3 µM,1.29 ± 0.05
same,BioMAP readout fold decrease,[2]; 40 µM,2.6 ± 0.26
NFI_CIS,reporter fold induction,[1]; 0.091 µM,1.01
same,reporter fold induction,[1]; 0.274 µM,0.966
same,reporter fold induction,[1]; 0.823 µM,1.05
same,reporter fold induction,[1]; 2.469 µM,0.998
same,reporter fold induction,[1]; 7.407 µM,1.02
same,reporter fold induction,[1]; 22.22 µM,0.921
same,reporter fold induction,[1]; 66.67 µM,1.41
same,reporter fold induction,[1]; 200 µM,1.66
Ahr_CIS,reporter fold induction,[1]; 0.091 µM,0.965
same,reporter fold induction,[1]; 0.274 µM,0.977
same,reporter fold induction,[1]; 0.823 µM,0.949
same,reporter fold induction,[1]; 2.469 µM,1.01
same,reporter fold induction,[1]; 7.407 µM,1.06
same,reporter fold induction,[1]; 22.22 µM,1
same,reporter fold induction,[1]; 66.67 µM,2.27
same,reporter fold induction,[1]; 200 µM,1.09
hDFCGF_Proliferation,BioMAP readout fold decrease,[2]; 1.48 µM,1.22 ± 0.13
same,BioMAP readout fold decrease,[2]; 4.44 µM,2.66 ± 0.091
same,BioMAP readout fold decrease,[2]; 13.3 µM,4.594 ± 0.011
same,BioMAP readout fold decrease,[2]; 40 µM,12.1 ± 0.038
hDFCGF_EGFR,BioMAP readout fold decrease,[2]; 1.48 µM,1.0619 ± 0.00028
same,BioMAP readout fold decrease,[2]; 4.44 µM,1.02 ± 0.028
same,BioMAP readout fold decrease,[2]; 13.3 µM,1.19 ± 0.025
same,BioMAP readout fold decrease,[2]; 40 µM,1.291 ± 0.0087
LPS_PGE2,BioMAP readout fold decrease,[2]; 1.48 µM,0.966 ± 0.071
same,BioMAP readout fold decrease,[2]; 4.44 µM,0.863 ± 0.057
same,BioMAP readout fold decrease,[2]; 13.3 µM,0.841 ± 0.037
same,BioMAP readout fold decrease,[2]; 40 µM,0.776 ± 0.044
SAg_Proliferation,BioMAP readout fold decrease,[2]; 1.48 µM,1.22 ± 0.15
same,BioMAP readout fold decrease,[2]; 4.44 µM,1.7 ± 0.1
same,BioMAP readout fold decrease,[2]; 13.3 µM,1.76 ± 0.053
same,BioMAP readout fold decrease,[2]; 40 µM,10.3 ± 0.41
BE3C_IL1a,BioMAP readout fold decrease,[2]; 1.48 µM,1.06 ± 0.13
same,BioMAP readout fold decrease,[2]; 4.44 µM,1.13 ± 0.015
same,BioMAP readout fold decrease,[2]; 13.3 µM,1.19 ± 0.015
same,BioMAP readout fold decrease,[2]; 40 µM,1.85 ± 0.082
LPS_TissueFactor,BioMAP readout fold decrease,[2]; 1.48 µM,0.905 ± 0.021
same,BioMAP readout fold decrease,[2]; 4.44 µM,0.9505 ± 0.0063
same,BioMAP readout fold decrease,[2]; 13.3 µM,1.04 ± 0.02
same,BioMAP readout fold decrease,[2]; 40 µM,1.21 ± 0.024
LPS_TNFa,BioMAP readout fold decrease,[2]; 1.48 µM,0.955 ± 0.077
same,BioMAP readout fold decrease,[2]; 4.44 µM,0.923 ± 0.036
same,BioMAP readout fold decrease,[2]; 13.3 µM,1.26 ± 0.13
same,BioMAP readout fold decrease,[2]; 40 µM,1.56 ± 0.35
SAg_MIG,BioMAP readout fold decrease,[2]; 1.48 µM,1.05 ± 0.017
same,BioMAP readout fold decrease,[2]; 4.44 µM,1.04 ± 0.012
same,BioMAP readout fold decrease,[2]; 13.3 µM,1.07 ± 0.034
same,BioMAP readout fold decrease,[2]; 40 µM,7.73 ± 1.1
LPS_VCAM1,BioMAP readout fold decrease,[2]; 1.48 µM,1.14 ± 0.055
same,BioMAP readout fold decrease,[2]; 4.44 µM,1.55 ± 0.14
same,BioMAP readout fold decrease,[2]; 13.3 µM,2.13 ± 0.16
same,BioMAP readout fold decrease,[2]; 40 µM,3.55 ± 0.13
BE3C_SRB,BioMAP readout fold decrease,[2]; 1.48 µM,0.9933 ± 0.0058
same,BioMAP readout fold decrease,[2]; 4.44 µM,0.9934 ± 0.0085
same,BioMAP readout fold decrease,[2]; 13.3 µM,1.0272 ± 0.001
same,BioMAP readout fold decrease,[2]; 40 µM,1.1579 ± 0.0011
CASM3C_SRB,BioMAP readout fold decrease,[2]; 1.48 µM,1.022 ± 0.0094
same,BioMAP readout fold decrease,[2]; 4.44 µM,1.1 ± 0.012
same,BioMAP readout fold decrease,[2]; 13.3 µM,1.07 ± 0.023
same,BioMAP readout fold decrease,[2]; 40 µM,1.41 ± 0.047

# — the supplement of paper PMC3616981
